From ChEMBL document CHEMBL1961873, “Compounds: GSK PKIS; Assays: Nanosyn kinase panel” (2012) come the findings set out here.

For assay [1], the target named is T1, Tyrosine-protein kinase ITK/TSK (Homo sapiens) (UniProt Q08881).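 Note: values are mean percent inhibition of ITK from the GSK PKIS screen.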
T1 sequence (whole entry): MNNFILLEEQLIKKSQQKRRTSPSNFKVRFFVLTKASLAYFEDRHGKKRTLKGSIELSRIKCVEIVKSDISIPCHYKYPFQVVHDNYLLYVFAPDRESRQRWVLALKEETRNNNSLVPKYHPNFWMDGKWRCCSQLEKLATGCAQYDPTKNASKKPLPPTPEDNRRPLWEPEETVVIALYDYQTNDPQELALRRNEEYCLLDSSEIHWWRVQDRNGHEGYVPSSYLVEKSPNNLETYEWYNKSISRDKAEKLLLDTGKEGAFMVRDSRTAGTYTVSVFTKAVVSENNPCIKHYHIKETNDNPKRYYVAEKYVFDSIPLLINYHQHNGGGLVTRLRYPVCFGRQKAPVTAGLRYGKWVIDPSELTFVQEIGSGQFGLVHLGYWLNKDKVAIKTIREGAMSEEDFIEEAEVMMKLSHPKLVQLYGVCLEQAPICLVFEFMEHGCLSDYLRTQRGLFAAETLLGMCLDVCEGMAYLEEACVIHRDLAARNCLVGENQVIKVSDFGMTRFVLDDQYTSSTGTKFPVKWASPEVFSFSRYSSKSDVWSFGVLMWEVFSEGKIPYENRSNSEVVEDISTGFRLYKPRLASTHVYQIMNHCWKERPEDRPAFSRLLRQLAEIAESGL
The conditions noted are these: at 1 µM.

For assay [2], the target named is Tyrosine-protein kinase JAK1 (Homo sapiens) (UniProt P23458). The settings on record: at 0.1 µM.
Chain of Tyrosine-protein kinase JAK1 (Homo sapiens) (P23458 whole entry): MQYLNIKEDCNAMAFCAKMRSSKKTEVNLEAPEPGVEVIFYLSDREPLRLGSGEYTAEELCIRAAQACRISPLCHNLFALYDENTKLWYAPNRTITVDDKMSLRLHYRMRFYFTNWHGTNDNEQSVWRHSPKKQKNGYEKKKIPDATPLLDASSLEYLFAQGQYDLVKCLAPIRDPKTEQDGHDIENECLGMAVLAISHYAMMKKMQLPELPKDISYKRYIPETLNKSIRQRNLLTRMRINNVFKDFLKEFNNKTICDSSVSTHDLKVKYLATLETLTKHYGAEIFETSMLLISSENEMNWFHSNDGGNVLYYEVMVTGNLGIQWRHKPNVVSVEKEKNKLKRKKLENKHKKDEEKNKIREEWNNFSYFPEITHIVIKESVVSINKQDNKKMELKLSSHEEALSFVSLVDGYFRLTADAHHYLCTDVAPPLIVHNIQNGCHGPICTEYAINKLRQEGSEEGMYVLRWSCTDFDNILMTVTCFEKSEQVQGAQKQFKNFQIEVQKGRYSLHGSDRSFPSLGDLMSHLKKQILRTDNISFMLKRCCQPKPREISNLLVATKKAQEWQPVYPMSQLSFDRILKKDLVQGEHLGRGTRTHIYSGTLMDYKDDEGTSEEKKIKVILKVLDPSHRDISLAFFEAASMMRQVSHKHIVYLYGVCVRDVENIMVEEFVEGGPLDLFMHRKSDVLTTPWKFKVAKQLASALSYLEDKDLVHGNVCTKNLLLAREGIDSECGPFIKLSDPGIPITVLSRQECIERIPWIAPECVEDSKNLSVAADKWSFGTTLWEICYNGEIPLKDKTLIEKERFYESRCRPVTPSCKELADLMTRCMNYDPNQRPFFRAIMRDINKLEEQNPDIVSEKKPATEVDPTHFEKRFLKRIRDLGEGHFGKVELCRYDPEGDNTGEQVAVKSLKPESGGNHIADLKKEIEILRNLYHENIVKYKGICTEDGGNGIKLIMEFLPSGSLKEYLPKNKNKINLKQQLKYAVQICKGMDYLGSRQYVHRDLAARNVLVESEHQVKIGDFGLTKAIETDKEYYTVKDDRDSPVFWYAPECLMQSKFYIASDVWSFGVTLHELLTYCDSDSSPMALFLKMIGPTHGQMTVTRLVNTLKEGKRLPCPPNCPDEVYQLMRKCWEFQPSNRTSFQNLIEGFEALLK
The target is the same in assay [3]. The settings on record: at 1 µM.
Assay [4] concerns the target Tyrosine-protein kinase JAK2 (Homo sapiens) (UniProt O60674). The conditions noted are these: at 0.1 µM.
For assay [5] the target is unchanged. The conditions noted are these: at 1 µM.
In assay [6] the target is T2, Tyrosine-protein kinase JAK3 (Homo sapiens) (UniProt P52333).
T2 sequence (whole entry): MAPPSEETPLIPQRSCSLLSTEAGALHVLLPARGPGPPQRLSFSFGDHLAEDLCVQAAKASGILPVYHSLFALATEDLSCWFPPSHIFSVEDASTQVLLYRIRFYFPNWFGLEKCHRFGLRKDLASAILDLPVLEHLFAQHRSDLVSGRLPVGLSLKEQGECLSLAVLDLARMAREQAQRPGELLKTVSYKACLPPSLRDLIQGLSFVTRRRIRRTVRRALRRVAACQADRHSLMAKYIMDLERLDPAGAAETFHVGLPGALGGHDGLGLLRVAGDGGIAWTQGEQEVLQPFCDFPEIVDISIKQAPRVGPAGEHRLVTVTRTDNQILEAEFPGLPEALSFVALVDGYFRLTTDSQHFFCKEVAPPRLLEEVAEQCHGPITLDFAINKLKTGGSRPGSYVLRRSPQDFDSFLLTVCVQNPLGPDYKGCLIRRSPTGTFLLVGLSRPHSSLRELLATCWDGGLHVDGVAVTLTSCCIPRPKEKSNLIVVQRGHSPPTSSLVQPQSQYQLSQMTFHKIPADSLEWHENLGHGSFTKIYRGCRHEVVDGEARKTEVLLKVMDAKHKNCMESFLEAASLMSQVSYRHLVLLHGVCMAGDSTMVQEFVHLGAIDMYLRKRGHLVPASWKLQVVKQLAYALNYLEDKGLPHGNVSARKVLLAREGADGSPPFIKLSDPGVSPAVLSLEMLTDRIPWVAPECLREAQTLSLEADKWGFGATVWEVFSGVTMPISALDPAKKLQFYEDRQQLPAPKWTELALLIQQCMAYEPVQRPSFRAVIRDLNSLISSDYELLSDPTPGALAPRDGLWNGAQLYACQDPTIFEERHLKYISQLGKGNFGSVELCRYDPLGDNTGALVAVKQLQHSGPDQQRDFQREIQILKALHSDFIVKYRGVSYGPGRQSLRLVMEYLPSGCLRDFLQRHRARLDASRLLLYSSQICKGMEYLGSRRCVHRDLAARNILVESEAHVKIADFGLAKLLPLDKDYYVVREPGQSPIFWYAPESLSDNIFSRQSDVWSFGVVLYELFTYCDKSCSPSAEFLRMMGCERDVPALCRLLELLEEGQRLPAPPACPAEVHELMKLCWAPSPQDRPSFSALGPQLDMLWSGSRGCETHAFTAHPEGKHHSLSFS
The conditions noted are these: at 0.1 µM.

The target in assay [7] is T2, Tyrosine-protein kinase JAK3 (Homo sapiens). The conditions noted are these: at 1 µM.
Assay [8] addresses Vascular endothelial growth factor receptor 2 (Homo sapiens) (UniProt P35968). The conditions noted are these: at 0.1 µM.
Assay [9] shares this target. The settings on record: at 1 µM.
Assay [10] has as its target Mast/stem cell growth factor receptor Kit (Homo sapiens) (UniProt P10721). The conditions noted are these: at 0.1 µM.
For assay [11] the target is unchanged. The settings on record: at 1 µM.
Assay [12] has as its system Mast/stem cell growth factor receptor Kit (Homo sapiens), P10721 [D816V]. The settings on record: at 0.1 µM.
Assay [13] has the same test system. The settings on record: at 1 µM.
Assay [14] concerns Mast/stem cell growth factor receptor Kit (Homo sapiens), P10721 [T670I]. The conditions noted are these: at 0.1 µM.
Chain of Mast/stem cell growth factor receptor Kit (Homo sapiens), P10721 [T670I] (P10721 whole entry T670I): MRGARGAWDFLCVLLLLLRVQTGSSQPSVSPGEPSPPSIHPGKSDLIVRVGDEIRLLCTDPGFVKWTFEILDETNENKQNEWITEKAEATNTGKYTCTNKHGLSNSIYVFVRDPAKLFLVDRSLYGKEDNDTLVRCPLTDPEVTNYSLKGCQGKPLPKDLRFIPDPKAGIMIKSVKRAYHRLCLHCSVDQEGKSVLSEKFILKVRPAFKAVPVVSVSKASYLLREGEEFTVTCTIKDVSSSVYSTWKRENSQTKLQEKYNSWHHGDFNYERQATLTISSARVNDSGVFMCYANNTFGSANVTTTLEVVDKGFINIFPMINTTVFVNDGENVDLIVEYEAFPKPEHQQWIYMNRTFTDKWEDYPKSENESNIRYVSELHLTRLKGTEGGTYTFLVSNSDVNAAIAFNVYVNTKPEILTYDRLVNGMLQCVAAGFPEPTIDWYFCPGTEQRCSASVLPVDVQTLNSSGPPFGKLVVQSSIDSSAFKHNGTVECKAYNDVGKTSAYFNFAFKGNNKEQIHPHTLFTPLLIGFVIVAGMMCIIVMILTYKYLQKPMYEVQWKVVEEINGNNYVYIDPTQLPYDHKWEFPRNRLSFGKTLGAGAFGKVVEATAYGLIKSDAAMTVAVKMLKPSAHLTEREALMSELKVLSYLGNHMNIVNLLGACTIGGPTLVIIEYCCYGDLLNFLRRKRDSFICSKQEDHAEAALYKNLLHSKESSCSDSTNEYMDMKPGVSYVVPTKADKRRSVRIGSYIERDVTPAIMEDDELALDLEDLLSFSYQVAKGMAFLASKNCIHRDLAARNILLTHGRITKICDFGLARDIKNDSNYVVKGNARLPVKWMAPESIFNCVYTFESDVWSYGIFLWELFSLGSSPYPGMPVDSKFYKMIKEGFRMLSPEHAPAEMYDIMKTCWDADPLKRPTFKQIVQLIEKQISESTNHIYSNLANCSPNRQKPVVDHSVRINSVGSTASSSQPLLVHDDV
Assay [15] shares this test system. The conditions noted are these: at 1 µM.
Assay [16] relates to Mast/stem cell growth factor receptor Kit (Homo sapiens), P10721 [V560G]. The conditions noted are these: at 0.1 µM.
Chain of Mast/stem cell growth factor receptor Kit (Homo sapiens), P10721 [V560G] (P10721 whole entry V560G): as the sequence (P10721 whole entry T670I) above, with V560G, I670T counted along it
Assay [17] shares this test system. The settings on record: at 1 µM.
Assay [18] has as its target Tyrosine-protein kinase Lck (Homo sapiens) (UniProt P06239). The conditions noted are these: at 0.1 µM.
The target is the same in assay [19]. The conditions noted are these: at 1 µM.
Assay [20] deals with Leukocyte tyrosine kinase receptor (Homo sapiens) (UniProt P29376). The conditions noted are these: at 0.1 µM.
Chain of Leukocyte tyrosine kinase receptor (Homo sapiens) (P29376 whole entry): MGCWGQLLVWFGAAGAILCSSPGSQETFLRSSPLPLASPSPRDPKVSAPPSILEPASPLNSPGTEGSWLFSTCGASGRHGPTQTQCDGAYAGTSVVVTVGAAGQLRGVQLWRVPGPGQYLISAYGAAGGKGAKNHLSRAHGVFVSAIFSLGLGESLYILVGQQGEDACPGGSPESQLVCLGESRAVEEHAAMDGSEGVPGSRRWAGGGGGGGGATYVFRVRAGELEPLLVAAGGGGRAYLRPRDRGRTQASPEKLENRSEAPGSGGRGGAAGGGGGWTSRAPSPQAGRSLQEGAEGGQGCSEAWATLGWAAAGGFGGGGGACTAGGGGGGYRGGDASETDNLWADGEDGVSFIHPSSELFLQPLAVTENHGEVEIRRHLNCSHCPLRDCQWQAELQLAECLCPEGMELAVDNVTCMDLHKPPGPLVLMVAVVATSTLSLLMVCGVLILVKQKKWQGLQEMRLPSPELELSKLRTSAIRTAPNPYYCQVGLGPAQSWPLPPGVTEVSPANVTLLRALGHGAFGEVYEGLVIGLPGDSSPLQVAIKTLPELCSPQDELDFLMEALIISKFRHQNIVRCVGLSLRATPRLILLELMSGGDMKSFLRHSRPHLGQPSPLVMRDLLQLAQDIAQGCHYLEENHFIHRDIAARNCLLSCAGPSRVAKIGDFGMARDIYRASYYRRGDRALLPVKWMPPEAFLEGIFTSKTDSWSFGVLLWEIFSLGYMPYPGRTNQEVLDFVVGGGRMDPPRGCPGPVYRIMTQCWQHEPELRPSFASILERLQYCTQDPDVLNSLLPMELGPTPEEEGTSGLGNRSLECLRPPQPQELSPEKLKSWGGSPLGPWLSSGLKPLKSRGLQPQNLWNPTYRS

Several values for one entry are separate records, joined by “and”; a condition that tells them apart may be missing. Equal values may be shown once.

Chain of Mast/stem cell growth factor receptor Kit (Homo sapiens), P10721 [D816V] (P10721 whole entry D816V): as the sequence (P10721 whole entry T670I) above, with I670T, D816V counted along it
Chain of Mast/stem cell growth factor receptor Kit (Homo sapiens) (P10721 whole entry): as the sequence (P10721 whole entry T670I) above, with I670T counted along it
Chain of Tyrosine-protein kinase Lck (Homo sapiens) (P06239 2-509 limits assumed): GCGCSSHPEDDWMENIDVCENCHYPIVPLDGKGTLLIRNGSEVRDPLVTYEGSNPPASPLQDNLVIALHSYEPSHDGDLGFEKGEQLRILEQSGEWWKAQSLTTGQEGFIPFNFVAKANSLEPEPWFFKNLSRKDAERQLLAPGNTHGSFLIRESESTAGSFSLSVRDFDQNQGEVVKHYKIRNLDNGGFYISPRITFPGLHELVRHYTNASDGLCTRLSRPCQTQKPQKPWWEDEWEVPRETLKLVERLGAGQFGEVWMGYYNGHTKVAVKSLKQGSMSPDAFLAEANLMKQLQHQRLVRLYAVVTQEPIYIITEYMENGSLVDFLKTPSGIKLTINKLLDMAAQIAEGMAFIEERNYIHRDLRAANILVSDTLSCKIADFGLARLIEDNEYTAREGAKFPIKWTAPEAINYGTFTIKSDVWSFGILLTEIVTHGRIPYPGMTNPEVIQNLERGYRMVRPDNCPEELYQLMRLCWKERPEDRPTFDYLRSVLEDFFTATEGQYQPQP
Chain of Vascular endothelial growth factor receptor 2 (Homo sapiens) (P35968 whole entry): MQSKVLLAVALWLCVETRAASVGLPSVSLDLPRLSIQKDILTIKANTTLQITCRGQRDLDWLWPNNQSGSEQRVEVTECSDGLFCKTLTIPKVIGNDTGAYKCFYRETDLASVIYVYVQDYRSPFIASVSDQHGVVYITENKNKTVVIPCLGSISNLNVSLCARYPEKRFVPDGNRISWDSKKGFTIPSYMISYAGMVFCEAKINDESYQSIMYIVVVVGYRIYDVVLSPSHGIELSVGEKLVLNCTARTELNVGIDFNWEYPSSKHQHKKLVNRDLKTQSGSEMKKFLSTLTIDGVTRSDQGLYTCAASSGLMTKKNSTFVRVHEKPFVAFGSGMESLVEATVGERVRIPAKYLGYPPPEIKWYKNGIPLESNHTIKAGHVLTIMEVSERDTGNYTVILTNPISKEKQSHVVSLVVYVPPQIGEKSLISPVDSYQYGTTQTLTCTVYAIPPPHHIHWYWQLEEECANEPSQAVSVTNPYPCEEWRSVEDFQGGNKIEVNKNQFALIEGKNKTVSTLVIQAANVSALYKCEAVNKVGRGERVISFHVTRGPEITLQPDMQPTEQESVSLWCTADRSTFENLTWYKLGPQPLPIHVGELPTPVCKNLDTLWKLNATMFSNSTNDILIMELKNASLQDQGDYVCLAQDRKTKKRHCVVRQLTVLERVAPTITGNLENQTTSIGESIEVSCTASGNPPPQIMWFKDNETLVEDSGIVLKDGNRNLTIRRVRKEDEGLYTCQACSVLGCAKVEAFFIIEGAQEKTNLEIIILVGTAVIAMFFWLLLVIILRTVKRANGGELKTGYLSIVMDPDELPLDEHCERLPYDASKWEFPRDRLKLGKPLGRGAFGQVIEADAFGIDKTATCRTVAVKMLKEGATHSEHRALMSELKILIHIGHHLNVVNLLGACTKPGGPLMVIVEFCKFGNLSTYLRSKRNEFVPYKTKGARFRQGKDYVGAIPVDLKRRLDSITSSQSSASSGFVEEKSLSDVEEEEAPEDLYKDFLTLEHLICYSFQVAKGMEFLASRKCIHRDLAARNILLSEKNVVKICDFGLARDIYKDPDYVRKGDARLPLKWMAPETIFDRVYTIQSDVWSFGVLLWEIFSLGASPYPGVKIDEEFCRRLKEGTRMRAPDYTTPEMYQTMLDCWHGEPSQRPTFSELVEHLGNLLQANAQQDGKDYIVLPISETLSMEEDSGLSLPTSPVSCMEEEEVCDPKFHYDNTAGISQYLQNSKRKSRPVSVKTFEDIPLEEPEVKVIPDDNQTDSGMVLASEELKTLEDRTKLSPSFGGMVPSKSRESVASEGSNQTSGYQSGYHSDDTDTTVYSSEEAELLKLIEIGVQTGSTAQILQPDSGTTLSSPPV

For `CN1CCC(C(=O)Nc2n[nH]c3nc(-c4ccc(O)cc4)c(Br)cc23)CC1`, the inhibition in [1] is -1.94% and 1.71%; in [2] it was 2.37% and 1.02%; in [3], 19.7% and 3.43%; in [4], 1.01% and -0.3%; in [5], 1.49% and 1.42%; in assay [6] it was -3.69% and -1.35%. Also, the inhibition in assay [7] was -2.24% and 0.59%; in [8] it was 7.52% and 6.12%; in [9], 24.5% and 23.2%; in assay [10], 3.81% and 2.92%; in assay [11], 12.5% and 9.42%; in assay [12], 4.08% and -0.48%. Moreover, the inhibition in [13] was 5.39% and 3.49%; in [14], 2.44% and 0.42%; in assay [15], 4.98% and 0.1%; in [16], -0.43% and 0.93%; in assay [17], 0.37% and -0.64%; in assay [18], -0.45% and 3.18%. The inhibition in assay [19] was 7.96% and 12.4%; in assay [20], 11.7% and 9.83%.
Consider `CC1(C)CC(n2cnc(-c3ccc(F)cc3)c2-c2ccnc(N)n2)CC(C)(C)N1`, for which the inhibition in [1] is 0.97%; in [2], -2.83%; in assay [3], 1.68%; in [4], 0.57%; in assay [5] it was -0.41%; in [6], -0.01%. In addition, the inhibition is -0.6% in assay [7]; -0.9% in [8]; 5.32% in assay [9]; -0.71% in assay [10]; 2.82% in assay [11]; -0.86% in assay [12]. For the same molecule, the inhibition in assay [13] was -3.56%; in [14], 2.5%; in assay [15] it was 1.11%; in assay [16], 1.03%; in assay [17], -0.87%; in assay [18], -0.02%. Moreover, the inhibition in assay [19] amounted to 6.94%; in [20] it was 1.09%.
Take `Fc1cccc(COc2ccc(Nc3ncncc3C#Cc3ccccc3)cc2Cl)c1`: the inhibition was 1.93% in assay [1]; 2.37% in [2]; 14.7% in [3]; 1.34% in [4]; 2.01% in assay [5]; -1.12% in assay [6]. For the same molecule, the inhibition in [7] is 0.1%; in assay [8], 5.83%; in assay [9], 6.38%; in assay [10], 3.62%; in assay [11], 7.97%; in assay [12], 9.06%. Moreover, the inhibition was 7.92% in [13]; 3.83% in [14]; 6.38% in assay [15]; -1.39% in assay [16]; -0.04% in assay [17]; 1.72% in assay [18]. Moreover, the figures for the inhibition in assay [19] and in assay [20] were 2% and 4.37%, respectively.
`CN(c1ccc(NC(=O)NCCN2CCOCC2)cc1)c1ccnc(Nc2ccc(CS(C)(=O)=O)cc2)n1`: the inhibition in assay [1] was 9.06%; in [2], 3.28%; in assay [3], 15%; in [4], 0.02%; in assay [5], 9.94%; in assay [6], -0.77%. Also, the inhibition in [7] was determined as 7.15%; in assay [8], 7.07%; in [9], 34.8%; in assay [10], 60.2%; in [11], 94.2%; in [12], 2.49%. For the same molecule, the inhibition in assay [13] was determined as 4.98%; in assay [14], 21.6%; in assay [15] it was 73.6%; in [16], 57.2%; in assay [17] it was 84.5%; in assay [18], 1.63%. The inhibition stood at 11% in assay [19] and 2.84% in assay [20].
Take `CS(=O)(=O)CCNCc1ccoc1-c1ccc2ncnc(Nc3ccc(OCc4ccccc4)cc3)c2c1`: the inhibition in assay [1] is 1.03%; in assay [2], -1.22%; in assay [3], -0.53%; in [4] it was -0.17%; in assay [5], -0.95%; in assay [6] it was -0.19%. The inhibition in assay [7] amounted to 0.82%; in assay [8] it was 3.88%; in assay [9] it was 5.6%; in assay [10], 1.94%; in assay [11], 6.88%; in [12], 5.01%. The inhibition is 1.5% in assay [13]; 2.27% in assay [14]; 2.3% in assay [15]; 0.74% in [16]; 3.57% in [17]; 1.79% in assay [18]. Moreover, the inhibition came out at 8.23% in assay [19] and 1.59% in assay [20].
Consider `OCCCNc1nccc(-c2c(-c3ccc(F)cc3)nn3cc(C(F)(F)F)ccc23)n1`, for which the inhibition was 0.19% in [1]; -0.95% in assay [2]; -4.2% in assay [3]; 1.8% in assay [4]; 0.99% in [5]; 0.08% in [6]. Moreover, the inhibition in assay [7] is 1.33%; in assay [8], 4.84%; in [9] it was 6.21%; in assay [10], 3.28%; in [11], 8.99%; in assay [12], 1.58%. The inhibition in assay [13] was 0.33%; in assay [14], -0.18%; in [15] it was 0.98%; in assay [16], -1.46%; in [17], -0.39%; in [18], 1.91%. For the same molecule, the inhibition amounted to 5.83% in assay [19] and 3.02% in assay [20].
For `NS(=O)(=O)c1ccc(N/N=C2\C(=O)Nc3ccc(C(=O)NCc4ccncc4)cc32)cc1`, the inhibition in assay [1] is 3.12%; in [2], 3.77%; in [3], 9.66%; in assay [4], 0.74%; in assay [5], 1.38%; in assay [6], -0.81%. The inhibition worked out at 6.2% in assay [7]; 7.35% in assay [8]; 34.5% in assay [9]; 4.44% in [10]; 12.5% in [11]; 3.05% in assay [12]. For the same molecule, the inhibition in assay [13] amounted to 12.7%; in [14], 1.57%; in [15], 4.42%; in assay [16], 1.34%; in assay [17] it was 10.7%; in [18], 2.05%. Besides, the inhibition worked out at 8.27% in [19] and 2.1% in [20].
